HP1b binding inh – HP1-beta chromodomain-methylated histone interaction inhibition; AlphaScreen HP1-beta / biotin-H3K9me3 peptide binding; Potency, µM (top dose mostly 114 µM), for inactives: top-dose activity change, negative = inhibition, hits mostly inhibitors; hit rate 0.56% among 390,000; AID 540317; also: nearly all actives have a fitted effect of over 70% in size
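Compound inhibition of the preformed complex between 50 nM HP1-beta and 50 nM biotinylated H3K9me3 peptide was read by AlphaScreen. Buffer was PBS pH 7.4 with 0.01% Tween-20. Incubations ran 30 min at room temperature, with 10 ug/mL donor/acceptor beads.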
JMJD2A Tudor – JMJD2A Tudor domain (human) inhibition. O75164. AlphaScreen JMJD2A-Tudor / H3K4me3 peptide binding. Potency, µM (titrated, usually from 114 µM), inactives show at the top dose activity change, negative = inhibition, hits mostly inhibitors. hit rate 4.4% among 390,000. AID 504339; also: % is scaled to controls: 0 for no effect and ±100 for the full control effect; nearly all actives have a fitted effect of over 50% in size
G9a block – inhibitors of human histone lysine methyltransferase G9a; Potency, µM (doses to about 102 µM), without a hit: at the top dose activity, negative = inhibition, hits mostly inhibitors; Q96KQ7; hit rate 8.8% among 350,000; AID 504332; G9a H3K9 monomethylation, AlphaScreen, 2 h; also: % is scaled to controls: 0 for no effect and ±100 for the full control effect; nearly all actives have a fitted effect of over 75% in size
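Signal arises when biotinylated H3K9 peptide, once monomethylated, bridges streptavidin donor and antibody-captured acceptor beads. Enzyme at 20 nM was preincubated 15 min with test compounds; peptide 500 nM and SAM 20 uM then reacted for 2 h.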
BAZ2B block – inhibitors of human BAZ2B bromodomain | AlphaScreen BAZ2B-H3K14Ac peptide displacement | Potency, µM (doses to about 114 µM), without a hit: top-dose activity change, negative = inhibition, actives largely listed as inhibitors | hit rate 4.4% among 360,000; also: % is scaled to controls: 0 for no effect and ±100 for the full control effect; nearly all actives have a fitted effect of over 60% in size
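AlphaScreen displacement of biotin-H3(5-23)K14Ac peptide (50 nM final) from BAZ2B (50 nM final) in PBS pH 7.4, 0.01% Tween-20; complex preformed 30 min RT, then compounds (top 110 uM) 30 min RT, beads 20 min dark.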
GLS inh – glutaminase GLS (human) inhibition | AID 624170 | hit rate 0.21% among 410,000 | Potency, µM (titrated, usually from 45.5 µM), without a hit: at the highest dose activity change, negative = inhibition, usual class: inhibitors | GLS enzymatic activity, qHTS titration | O94925; also: % is scaled to controls: 0 for no effect and ±100 for the full control effect
Target sequence (O94925 whole entry, looked up): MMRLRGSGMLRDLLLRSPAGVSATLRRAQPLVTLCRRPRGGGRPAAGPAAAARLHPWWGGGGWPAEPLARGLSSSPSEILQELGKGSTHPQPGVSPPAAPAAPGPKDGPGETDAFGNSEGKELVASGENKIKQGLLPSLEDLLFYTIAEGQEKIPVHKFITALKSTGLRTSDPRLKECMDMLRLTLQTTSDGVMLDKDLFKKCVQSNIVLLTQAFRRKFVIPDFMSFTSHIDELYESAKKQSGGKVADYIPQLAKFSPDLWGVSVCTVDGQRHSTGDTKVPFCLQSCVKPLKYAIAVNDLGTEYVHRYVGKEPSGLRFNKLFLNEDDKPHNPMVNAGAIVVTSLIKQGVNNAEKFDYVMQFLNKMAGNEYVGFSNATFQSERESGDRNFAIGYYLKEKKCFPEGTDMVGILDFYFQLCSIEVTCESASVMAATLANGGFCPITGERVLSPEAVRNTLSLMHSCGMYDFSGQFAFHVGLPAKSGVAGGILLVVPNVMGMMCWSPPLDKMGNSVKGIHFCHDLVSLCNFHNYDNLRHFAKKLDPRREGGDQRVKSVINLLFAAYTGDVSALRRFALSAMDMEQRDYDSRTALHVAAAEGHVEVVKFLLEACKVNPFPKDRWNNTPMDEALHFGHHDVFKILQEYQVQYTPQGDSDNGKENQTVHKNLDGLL
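Compounds were pin-transferred onto hKGA, after which L-glutamine (1 mM solution) and a detection mix of glutamate oxidase, HRP and Amplex Red were added. Initial and 30 min RT fluorescence reads were collected.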
The depositor's hits bear a star; [ ] = remark or other dose. A selection: hits, their analogues and other compounds. The true share with any hit is near 10%. Calls follow the shape of the dose curve; as a rule, active = well fitted curve in the direction sought with a large enough effect; inconclusive = small, poorly fitted or top-dose-only effect, or another doubt; inactive = no such curve, though single readings can be large; an effect the other way counts as inactive or inconclusive. Potency is read from the fitted curve at half-maximal effect.

`CCOC(=O)C1=C(O)C(=O)NC(c2ccccc2)=C(OC2CCCCC2)C1` gave HP1b binding inh 26%, JMJD2A Tudor -19%, G9a block 50µM*, BAZ2B block -9% and GLS inh -3%.
CN1CCN(Cc2cccc(Oc3ccccc3)c2)CC1 was read as HP1b binding inh 18%, JMJD2A Tudor -20%, G9a block 71µM*, BAZ2B block 0% and GLS inh -6%.
Screening Oc1c(Cl)cc(Cl)c2cccnc12 returned HP1b binding inh -5%, JMJD2A Tudor 28µM*, G9a block 40µM* and GLS inh 0%.
COc1ccc(CNS(=O)(=O)c2cc3c(cc2Cl)N(C(C)=O)CCO3)cc1 was read as HP1b binding inh 21%, JMJD2A Tudor -21%, G9a block 7%[59 µM], BAZ2B block 3% and GLS inh 1%.
O=[N+]([O-])c1ccccc1CNC1CCCCCC1 was read as HP1b binding inh inconclusive, JMJD2A Tudor 50µM*, G9a block 22µM*, BAZ2B block inconclusive and GLS inh 3%.
`COc1ccc(-c2nn3c(-c4ccccn4)nnc3s2)cc1OC` gave HP1b binding inh 16%, JMJD2A Tudor inconclusive, G9a block 16%[59 µM], BAZ2B block 45µM* and GLS inh 6%.
Screening C/C=C/c1cccc(-c2nc(C(=O)NC3CCC3)cc3c2[C@@H](CCO)N(S(=O)C(C)(C)C)C3)c1 (some centres undefined) returned GLS inh 15%.
Screening CN(C(=O)CN1C(=O)/C(=C/c2ccccc2Cl)SC1=S)C1CCS(=O)(=O)C1 (centres undefined) returned HP1b binding inh -6%, JMJD2A Tudor inconclusive, G9a block 26%[59 µM], BAZ2B block -20% and GLS inh -1%.
`CCOC(=O)c1sc(NC(=O)C2CCCO2)c(C(=O)OCC)c1C` (centres undefined) gave G9a block -32%[12.7 µM] and BAZ2B block 56µM*.
Screening Cc1cccc(C(=O)NNC(=O)c2ccc3ccccc3c2)c1 returned HP1b binding inh 24%, JMJD2A Tudor -9% and GLS inh -2%.
CCN(CCCNC(=O)Cn1ncc2c([nH]c3ccc(C)cc32)c1=O)Cc1ccccc1 was read as HP1b binding inh 25%, JMJD2A Tudor -8%, G9a block -10%[59 µM], BAZ2B block -6% and GLS inh 0%.
Nc1nnnn1CC(=O)N/N=C/c1cc([N+](=O)[O-])ccc1O was read as HP1b binding inh 30%, JMJD2A Tudor 20µM*, G9a block 24%, BAZ2B block 19% and GLS inh 15%.
COc1ccccc1/C=C1\CCCC2=C1Nc1nnnn1C2c1ccccc1OC (centres undefined) was read as HP1b binding inh 7%, JMJD2A Tudor inconclusive, G9a block 10µM*, BAZ2B block inconclusive and GLS inh 5%.
Screening CCCN1CCN(C(=S)Nc2ccc3nc(N4CCN(CC)CC4)cc(C)c3c2)CC1 returned HP1b binding inh -7%, JMJD2A Tudor -26%, G9a block 45µM*, BAZ2B block -19% and GLS inh 0%.
`CC(C(=O)Nc1ccc2[nH]c(=O)[nH]c2c1)N1CCN(Cc2ccc3c(c2)OCO3)CC1` (centres undefined) gave HP1b binding inh 38%, JMJD2A Tudor -7%, G9a block 9%[12.7 µM], BAZ2B block 8% and GLS inh 10%.
For CO/N=C\Cc1oc(=O)c(NC(=O)c2ccccc2)cc1C(=O)OC the results were HP1b binding inh -5%, JMJD2A Tudor -10%[11.4 µM], G9a block 32µM*, BAZ2B block -6% and GLS inh -1%.
`O=C(CSc1nnc(-c2ccccn2)n1Cc1ccccc1)NC1CCCC1` gave HP1b binding inh 27%, JMJD2A Tudor -2%, G9a block -30%, BAZ2B block 89µM* and GLS inh 18%.
For COc1ccc(C(=O)Nc2ccc(N3CCOCC3)cc2)cc1OC the results were HP1b binding inh 9%, JMJD2A Tudor -10%, G9a block 4%[59 µM], BAZ2B block 7% and GLS inh 14%.
`COc1cc(C2(c3ccc(O)c(OC)c3)C(=O)N(C)c3ccc(C)cc32)ccc1O` gave HP1b binding inh -26%, JMJD2A Tudor -34% and GLS inh 4%.
For Cc1ccc2nc(-c3cccc(NC(=O)c4cccc5c(Cl)cccc45)c3)oc2c1 the results were HP1b binding inh 27%, JMJD2A Tudor -2%, G9a block -21%[59 µM], BAZ2B block -11% and GLS inh -16%.
For CCN1CCN(c2cc(C)c3cc(NC(=S)N4CCN(c5ccccc5F)CC4)ccc3n2)CC1 the results were HP1b binding inh -6%, JMJD2A Tudor inconclusive, G9a block 45µM*, BAZ2B block inconclusive and GLS inh 0%.
Screening CC(=O)N1CCc2cc(S(=O)(=O)CCC(=O)NCc3ccc(Cl)cc3)ccc21 returned HP1b binding inh 30%, JMJD2A Tudor 1%, G9a block -1%[59 µM], BAZ2B block -3% and GLS inh 7%.
O=C(NCCc1csc(-c2ccccc2)n1)c1ccc(Br)o1 was read as HP1b binding inh 29%, JMJD2A Tudor 0%, G9a block 1%[59 µM], BAZ2B block -3% and GLS inh -2%.
For COc1cccc(-c2nc(SCC(=O)NCC3CCCO3)c(-c3ccc(Cl)cc3)[nH]2)c1 (centres undefined) the results were HP1b binding inh 0%, JMJD2A Tudor -16%, G9a block -28%[59 µM], BAZ2B block -9% and GLS inh -2%.
`COc1ccc(-c2csc(Nc3cccnc3)n2)cc1OC` gave HP1b binding inh 60%, JMJD2A Tudor -16%[57.1 µM], G9a block 50µM*, BAZ2B block -6% and GLS inh -4%.
`O=C(CSc1nnnn1-c1ccccc1)CSc1nnnn1-c1ccccc1` gave HP1b binding inh 10%, JMJD2A Tudor -12%, G9a block -32%[12.7 µM], BAZ2B block 0% and GLS inh 41%.
`CC(C)c1ccc(Nc2nc(Cl)nc(Cl)n2)cc1` gave HP1b binding inh 3%, JMJD2A Tudor 89µM*, G9a block 40µM*, BAZ2B block inconclusive and GLS inh 1%.
`CCOC(=O)C1=C(C)N=c2s/c(=C\c3ccncc3)c(=O)n2C1c1ccc2c(c1)OCO2` (centres undefined) gave HP1b binding inh -11%, JMJD2A Tudor inconclusive, G9a block -34%[12.7 µM], BAZ2B block inconclusive and GLS inh 0%.
For COc1ccc(/C=C2/SC(=S)N(CCCC(=O)N3CCN(C)CC3)C2=O)cc1 the results were HP1b binding inh inconclusive, JMJD2A Tudor inconclusive, G9a block inconclusive, BAZ2B block 32µM* and GLS inh 0%.
Screening O=C(c1ccco1)N1CCN(C2CC(=O)N(c3ccc(F)c(Cl)c3)C2=O)CC1 (centres undefined) returned HP1b binding inh 36%, JMJD2A Tudor -3%, G9a block 28µM*, BAZ2B block 3% and GLS inh 0%.
For COc1cccc(NC(=O)Cn2c(CCC(=O)O)ccc2-c2ccccc2)c1 the results were HP1b binding inh 5%, JMJD2A Tudor -10%, G9a block -37%, BAZ2B block -32% and GLS inh 3%.
Screening Cc1ccc(Cl)c(OCCCCN(C)Cc2ccccc2)c1 returned HP1b binding inh -36%, JMJD2A Tudor 2.8µM*, G9a block 10µM*, BAZ2B block -35% and GLS inh -1%.

From PubChem
